According to PubChem BioAssay (NCI):
Compounds without any hit were thinned out: in the full panel of roughly 83,000, 20% have a hit.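 Single-dose data. Exposure time 48 hours. Values below 10 considered active.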 Values without a mark were called inactive. Calls of active or inactive are those of the source.

How the values were obtained:
Experiment in all cases: NCI-60 one-dose screen, 48 h (100 = growth as untreated, 0 = no growth, -100 = all killed)
Details in all cases: 10 µM unless noted
[1] = tested on: HCT-15 colon
[2] = tested on: HT29 colon
[3] = tested on: SNB-75 CNS
[4] = tested on: SNB-19 CNS
[5] = tested on: U251 CNS
[6] = tested on: PC-3 prostate
[7] = tested on: SK-MEL-5 melanoma
[8] = tested on: LOX IMVI melanoma
[9] = tested on: SK-MEL-28 melanoma
[10] = tested on: SK-MEL-2 melanoma
[11] = tested on: EKVX NSCLC
[12] = tested on: SN12C renal
[13] = tested on: UO-31 renal
[14] = tested on: TK-10 renal
[15] = tested on: ACHN renal
[16] = tested on: CAKI-1 renal
[17] = tested on: A498 renal
[18] = tested on: CCRF-CEM leukemia
[19] = tested on: MOLT-4 leukemia

SMILES | growth [1] [%] | growth [2] [%] | growth [3] | growth [4] [%] | growth [5] [%] | growth [6] [%] | growth [7] | growth [8] [%] | growth [9] [%] | growth [10] [%] | growth [11] [%] | growth [12] [%] | growth [13] | growth [14] [%] | growth [15] [%] | growth [16] [%] | growth [17] [%] | growth [18] | growth [19]
Cc1n(Cc2ccc3ccccc3c2)c(Cl)c(Cl)[n+]1Cc1ccc2ccccc2c1 | 92.5 | 19.2 | -1.79% (active) | 23.3 | 19.8 | 12.2 | -79.4% (active) | 27.8 | 26.6 | 25.5 | 51.1 | 30.7 | 72.1% | 52.5 | 80.8 | 29.2 | 40.3 | 14% | 25.4%
CCOc1ccccc1NC(=O)c1cc2ccccc2cc1O | 45.4 | 99.8 | 87.7% | 52.9 | 24.4 | 20.9 | 25.6% | 51.1 | 87.7 | 37.4 | 75 | 42.8 | 23.7% | 50.6 | 29.3 | 45.7 | 32.7 | 32.4% | 44.6%
O=C(Nc1ccccc1C(=O)N/N=C(\c1ccccc1)c1ccccn1)c1ccccc1 | 25.7 | 22.1 | 64% | 27.9 | 10.8 | 43.7 | -20.9% (active) | 14.5 | 31.9 | 30.2 | 10.1 | 25.4 | 8.85% (active) | 47.4 | 13.6 | 16.9 | 16.5 | -2.61% (active) | 2.47% (active)
